Results from PubChem BioAssay (NCATS).
“And” between values parts separate entries of the source, which are not always exact repeats. Equal values may be shown once. Results filed as inconclusive are left out. Entries that show only a call come without a potency. The source made the active and inactive calls. Unless noted, the call rests on the fitted dose curve; in most records, active means well fitted curve in the direction sought with a large enough effect; inconclusive means small, poorly fitted or top-dose-only effect, or another doubt; inactive means no such curve, though single readings can be large; an effect the other way counts as inactive or inconclusive.

How the values were obtained:
[1] = Cell Viability - SK-N-SH (AID 435; calls by dose curve;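 further: potency means the concentration at half of the fitted maximal effect; compound exposure lasted 40 h at 37 °C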); settings: SK-N-SH neuroblastoma cell viability qHTS
Summary of the method: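 SK-N-SH human neuroblastoma cells (1500/well) were exposed to compounds in complete medium for 40 h at 37 °C, and intracellular ATP was then measured by CellTiter-Glo luminescence. AC50 was taken from Hill fits, normalized to DMSO and 100 uM tamoxifen.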

[2] = Cellular Toxicity (caspase-3) HUV-EC-C (AID 656); settings: HUV-EC-C cells, caspase-3 activation (apoptosis), vehicle = 0, 100 µM tamoxifen = 100%; series mostly up to 92.2 µM
Summary of the method: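 HUV-EC-C endothelial cells, 1000/well, were pre-incubated 5 hr at 37°C, then exposed to compounds for 16 hr at 37°C. Caspase-Glo 3/7 luminescence was read after 20 min at room temperature. AC50 came from Hill fits, normalized to DMSO and 100 uM tamoxifen.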

[3] = MultiTox-Fluor Cytotoxicity Assay - LYMP1-002 - Dead Cells (AID 960); settings: LYMP1-002 lymphoblastoid cells, dead-cell protease fluorescence; series mostly up to 46.1 µM; further: nearly all actives have a fitted effect of over 60% in size
Summary of the method: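 Dead-cell fluorescence (Ex/Em 485/520) after 16 h compound exposure at 37 C of LYMP1-002 lymphoblastoid cells in complete medium; AC50 by Hill equation, with data scaled between DMSO and 15 uM tetraoctylammonium bromide.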

[4] = Cell Viability - LYMP2-004 (AID 966); settings: LYMP2-004 lymphoblastoid cell viability, qHTS; series mostly up to 92.2 µM; further: nearly all actives have a fitted effect of over 65% in size
Summary of the method: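 AC50 values come from Hill modelling of concentration-dependent loss of intracellular ATP, measured by CellTiter-Glo luminescence. Human LYMP2-004 lymphoblastoid cells (2500/well) were exposed to compound for 24 h at 37 C.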

[5] = Cell Viability - LYMP2-005 (AID 967); settings: LYMP2-005 lymphoblastoid cell viability; series mostly up to 92.2 µM
Summary of the method: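 CellTiter-Glo luminescence (cellular ATP) read-out; LYMP2-005 lymphoblastoid cells, 2500/well, 5 h pre-incubation, then 24 h compound exposure at 37 C in complete medium. Tetraoctylammonium bromide positive control; AC50 by standard Hill fit.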

[6] = Cell Viability - LYMP2-013 (AID 970); settings: LYMP2-013 lymphoblastoid cells viability; series mostly up to 92.2 µM; further: nearly all actives have a fitted effect of over 55% in size
Summary of the method: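 qHTS cytotoxicity: ATP-dependent luminescence (CellTiter-Glo, 30 min room temperature) read after 24 h compound exposure at 37 C of 2500 LYMP2-013 lymphoblastoid cells per well. Concentration-response fitted with Hill equation to give AC50.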

[7] = Cell Viability - LYMP2-025 (AID 976); settings: LYMP2-025 lymphoblastoid cell viability; series mostly up to 92.2 µM
Summary of the method: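 Cytotoxicity read as loss of intracellular ATP (luciferase luminescence) after 24 h compound treatment at 37 C. Uses LYMP2-025 lymphoblastoid cells in 1536-well format; Hill-equation modelling gives AC50; tetraoctylammonium bromide as positive control.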

[8] = Cell Viability - LYMP2-007 (AID 979); settings: LYMP2-007 lymphoblastoid cell viability; series mostly up to 92.2 µM;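 further: cells exposed to compound for 24 h before reading; nearly all actives have a fitted effect of over 60% in size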
Summary of the method: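 AC50 values come from Hill-equation fits of luminescent intracellular ATP (CellTiter-Glo, 30 min, room temperature) following 24 h compound exposure at 37 C. Cells: LYMP2-007 lymphoblastoid line, 2500 per well, in complete culture medium.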

[9] = Cell Viability - LYMP2-014 (AID 983); settings: LYMP2-014 lymphoblastoid cells, viability qHTS; series mostly up to 92.2 µM; further: nearly all actives have a fitted effect of over 50% in size
Summary of the method: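 Intracellular ATP loss, read by luciferase luminescence, measures acute cytotoxicity after 24 h compound exposure of lymphoblastoid LYMP2-014 cells (2500/well, 37 C). Concentration-response data fitted to the Hill equation for AC50.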

[10] = Cell Viability - LYMP2-018 (AID 985); settings: LYMP2-018 lymphoblastoid cells, viability (qHTS); series mostly up to 92.2 µM; further: nearly all actives have a fitted effect of over 50% in size
Summary of the method: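 Viability read as CellTiter-Glo luminescence (cellular ATP) after 24 hr compound exposure at 37 C of 2500 LYMP2-018 lymphoblastoid cells/well, pre-plated 5 hr. Hill-equation modelling gave AC50.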

[11] = Cell Viability - LYMP2-022 (AID 987); settings: LYMP2-022 lymphoblastoid cell viability; series mostly up to 92.2 µM; further: nearly all actives have a fitted effect of over 55% in size
Summary of the method: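 Cytotoxicity read as decreased cellular ATP (CellTiter-Glo luminescence, 30 min room temperature) after 24 hours compound exposure of 2500 lymphoblastoid LYMP2-022 cells/well at 37 C. Concentration-response data fitted with standard Hill equation for AC50.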

[12] = Cell Viability - LYMP2-024 (AID 988); settings: LYMP2-024 lymphoblastoid cell viability; series mostly up to 92.2 µM; further: nearly all actives have a fitted effect of over 60% in size
Summary of the method: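 Cytotoxicity was taken as a decrease in ATP (CellTiter-Glo luminescence) after 24 hr compound exposure at 37 C of LYMP2-024 lymphoblastoid cells, 2500 cells/well. Concentration-response data were fitted to the Hill equation to give AC50.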

[13] = qHTS assay for small molecule agonists of retinoid X receptor alpha signaling (AID 588544); settings: HEK293T RXRa-UAS-bla, beta-lactamase reporter, 18 h; 530 nm emission
[14] = biological target: Thyroid hormone receptor beta (Homo sapiens) (UniProt P10828); test: qHTS assay for small molecule agonists of thyroid hormone receptor beta signaling (AID 588545; calls by dose curve); settings: TR-UAS-bla GripTite HEK 293, beta-lactamase ratio, agonist mode, 18 h; series mostly up to 76.7 µM
Summary of the method: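 Agonist activity was read as beta-lactamase CCF4 fluorescence (405 ex, 460/530 em), scaled between DMSO (0%) and 10 nM T3 (100%), then Hill-fitted for EC50 and efficacy. HEK 293 TR-UAS-bla cells in 2% charcoal/dextran FBS medium were exposed 18 h at 37 C.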

[15] = qHTS assay for small molecule antagonists of retinoid X receptor alpha signaling (AID 588546); settings: HEK293T RXRa-UAS-bla, beta-lactamase ratio, antagonist mode; measured here: W530 green channel, cytotoxicity proxy;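 further: cells stimulated with 9-cis-retinoic acid as agonist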
Summary of the method: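 Beta-lactamase reporter inhibition, read as CCF4 fluorescence ratio (ex 405, em 460/530 nm) after 2 h at RT. HEK293T UAS-bla cells, 2500/well, were stimulated with 9-cis-RA at 500 or 100 nM final alongside test compound for 18 h at 37 C.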

[16] = biological target: Thyroid hormone receptor beta (Homo sapiens) (UniProt P10828); test: qHTS assay for small molecule antagonists of thyroid hormone receptor beta signaling (AID 588547; active means well fitted inhibition curve with a large enough effect in the signal ratio, with a control signal flat, not every such curve was filed as active; the % refers to the signal ratio;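 further: cells stimulated with 0.4 nM T3 agonist during compound exposure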); settings: TR-UAS-bla HEK293, beta-lactamase ratio, antagonist mode, 18 h
Summary of the method: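 TR-UAS-bla GripTite HEK293 cells in 2% charcoal/dextran FBS medium were preincubated 4 h at 37 C, given compound (0.59 nM to 92 uM) plus 0.4 nM T3 (final) for 18 h, then CCF4 for 2 h at RT; Hill fit gave IC50.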

[17] = biological target: Tumor necrosis factor (Homo sapiens) (UniProt P01375); test: qHTS assay to identify small molecules that stimulate Tumor Necrosis Factor-alpha (TNF-alpha) secretion (AID 651757; active means well fitted curve in the direction sought with a large enough effect in the signal ratio; the % refers to the signal ratio); settings: Human cells, HTRF 665/615 ratio; series mostly up to 92.2 µM
Summary of the method: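 Secreted TNF-alpha quantified by TR-FRET sandwich of two labeled anti-TNF-alpha antibodies, incubated 3 hr at room temperature. Preceded by 17 hr, 37 C compound treatment of THP-1 cells at 3000 cells/well.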

[18] = qHTS assay for cell viability of HEK293 cells (AID 743288); settings: ATP luminescence (CellTiter-Glo), 18 h, stronger effect = lower value; further: nearly all actives have a fitted effect of over 50% in size
Summary of the method: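 After 18 h compound exposure at 37 C, parental HEK293 cells (2,000/well) are lysed with CellTiter-Glo and luminescence is read following 30 min at room temperature.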

[19] = biological target: Nuclear receptor subfamily 1 group I member 2 (Rattus norvegicus) (UniProt Q9R1A7); test: qHTS assay for small molecule activators of the rat pregnane X receptor (rPXR) signaling pathway (AID 651751; call rule not given here); settings: rPXR reporter cells, luciferase (One-Glo), 24 h
[20] = Cellular Toxicity (caspase-3) H-4-II-E (AID 663); settings: H-4-II-E rat hepatoma; Potency: caspase-3 activation; series mostly up to 92.2 µM;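 further: cells exposed to compound for 16 hr before readout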
Summary of the method: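 Caspase 3/7 activation measured in H-4-II-E cells in complete culture medium after 16 hr treatment at 37 °C, using luciferase-coupled substrate readout; AC50 values come from Hill-equation fits of normalized concentration-response data.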

Chain of Nuclear receptor subfamily 1 group I member 2 (Rattus norvegicus) (Q9R1A7 whole entry, looked up): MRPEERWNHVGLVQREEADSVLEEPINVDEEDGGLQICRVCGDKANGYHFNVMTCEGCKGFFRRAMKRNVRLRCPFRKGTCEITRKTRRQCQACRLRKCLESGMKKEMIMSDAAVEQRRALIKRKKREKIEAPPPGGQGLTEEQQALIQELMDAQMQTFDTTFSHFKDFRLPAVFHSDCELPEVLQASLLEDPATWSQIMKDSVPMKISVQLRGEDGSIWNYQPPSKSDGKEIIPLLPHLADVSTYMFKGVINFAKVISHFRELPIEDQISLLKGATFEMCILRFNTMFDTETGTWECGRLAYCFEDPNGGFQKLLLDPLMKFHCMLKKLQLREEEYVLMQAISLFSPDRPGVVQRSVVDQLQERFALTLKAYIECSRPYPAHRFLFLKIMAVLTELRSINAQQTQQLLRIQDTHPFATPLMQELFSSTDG
Chain of Thyroid hormone receptor beta (Homo sapiens) (P10828 whole entry, looked up): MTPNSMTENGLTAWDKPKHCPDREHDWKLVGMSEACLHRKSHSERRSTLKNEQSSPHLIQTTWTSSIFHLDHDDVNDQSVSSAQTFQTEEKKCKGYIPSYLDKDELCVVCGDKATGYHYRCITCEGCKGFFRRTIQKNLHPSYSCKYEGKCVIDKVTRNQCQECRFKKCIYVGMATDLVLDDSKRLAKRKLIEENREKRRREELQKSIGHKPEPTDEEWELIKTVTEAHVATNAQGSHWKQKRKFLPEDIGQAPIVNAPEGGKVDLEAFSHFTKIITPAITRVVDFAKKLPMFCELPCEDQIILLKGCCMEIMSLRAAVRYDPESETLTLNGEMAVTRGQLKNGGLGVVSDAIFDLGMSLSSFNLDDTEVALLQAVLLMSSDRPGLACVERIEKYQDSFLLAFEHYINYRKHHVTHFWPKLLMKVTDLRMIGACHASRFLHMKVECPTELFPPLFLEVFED
Chain of Tumor necrosis factor (Homo sapiens) (P01375 whole entry, looked up): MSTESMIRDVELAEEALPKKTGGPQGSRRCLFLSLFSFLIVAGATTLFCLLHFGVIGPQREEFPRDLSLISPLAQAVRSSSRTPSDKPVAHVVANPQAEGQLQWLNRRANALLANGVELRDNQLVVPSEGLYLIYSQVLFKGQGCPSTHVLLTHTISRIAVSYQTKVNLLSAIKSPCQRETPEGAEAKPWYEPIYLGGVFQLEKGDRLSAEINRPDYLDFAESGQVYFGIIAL

Row | SMILES | Potency [1] | outcome [2] | Potency [3] | Potency [4] | Potency [5] | Potency [6] | Potency [7] | Potency [8] | Potency [9] | Potency [10] | Potency [11] | Potency [12] | max response [13] | Potency [14] | max response [15] | activity change % (negative = inhibition) [16] | outcome [17] | max response [18] | max response [19] | Potency [20]
1 | CCOC(=O)CC(SP(=O)(OC)OC)C(=O)OCC (centres undefined) | > 92 µM (inactive) | inactive | inactive | inactive | inactive | inactive | inactive | inactive | inactive | inactive | inactive | inactive | 9.41% and -5.43% | inactive | 7.78% and 5.62% | -9.27% (inactive) and -19.3% (inactive) | inactive | -12.5% (inactive) and -3.42% (inactive) | -7.84% (inactive) and -3.31% (inactive) | –
2 | Cc1ccc(N)c(C)c1 | > 92 µM (inactive) | – | inactive | inactive | inactive | inactive | inactive | inactive | inactive | inactive | inactive | inactive | -7.75% | inactive | 1.29% | 2.7% (inactive) | inactive | 1.36% (inactive) | -0.287% (inactive) | –
3 | OCCBr | > 92 µM (inactive) | inactive | inactive | inactive | inactive | inactive | inactive | inactive | inactive | inactive | inactive | inactive | 1.51% | inactive | 8.33% | – | inactive | 5.14% (inactive) | -0.978% (inactive) | inactive
4 | CCCCC#N | > 92 µM (inactive) | inactive | inactive | inactive | inactive | inactive | inactive | inactive | inactive | inactive | inactive | inactive | 2.48% | – | -4.26% | -12.9% (inactive) | inactive | 2.15% (inactive) | -0.572% (inactive) | inactive
5 | CC(C)[C@]12CC(=O)[C@H](C)[C@H]1C2 | > 92 µM (inactive) | inactive | inactive | inactive | inactive | inactive | inactive | inactive | inactive | inactive | inactive | inactive | -6.67% and -9.54% | inactive | -7.72% and -9.15% | -3.76% (inactive) and 6.48% (inactive) | inactive | 18.6% (inactive) and -3.71% (inactive) | 2.33% (inactive) and 6.9% (inactive) | inactive
6 | CCOP(=O)(OCC)OCC | > 92 µM (inactive) | inactive | inactive | inactive | inactive | inactive | inactive | inactive | inactive | inactive | inactive | inactive | -8.04% and -7.35% | inactive | 9.41% and -13.4% | -0.564% (inactive) and 12.2% (inactive) | inactive | 5.7% (inactive) and 3.95% (inactive) | 0.98% (inactive) and -0.959% (inactive) | –
